# Results as given in PubChem BioAssay (NCATS).
# Where “and” joins values, the source holds several entries; their conditions need not be identical. Equal entries are not always repeated. Inconclusive results are not listed. Entries that show only a call come without a potency. Calls of active or inactive are those of the source. Unless noted, calls follow the shape of the dose curve; as a rule, active = well fitted curve in the direction sought with a large enough effect; inconclusive = small, poorly fitted or top-dose-only effect, or another doubt; inactive = no such curve, though single readings can be large; an effect the other way counts as inactive or inconclusive.
# Assays:
# [1] = target: Tyrosine-protein kinase Yes (Homo sapiens) (UniProt P07947); assay: qHTS for small molecule inhibitors of Yes1 kinase: Primary Screen (AID 686947); conditions: Yes1 kinase biochemical qHTS inhibition; series mostly up to 76.9 µM; also: nearly all actives have a fitted effect of over 60% in size; also: potency is read from the fitted curve at half-maximal effect
# Outline: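 In this qHTS format, inhibition is expressed relative to DMSO controls with enzyme (maximum) and without enzyme (minimum). The 60 min room-temperature reaction uses 0.1 mM ATP, with ADP detected by luminescence.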
# [2] = qHTS for small molecule inhibitors of Yes1 kinase: Counter Assay (AID 686950); conditions: series mostly up to 76.9 µM;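 also: no kinase present so only ADP-Glo detection of a fixed ADP amount is tested; luminescence from ADP-Glo reporting ADP in a fixed ATP and ADP mixture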
# Outline: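 ADP-Glo luminescence read after a 60 min room-temperature incubation of compound with an ATP/ADP mix (0.08 mM/0.02 mM) and no kinase, following a 20 min compound preincubation. Signal scaled between ATP+ADP (max) and 0.1 mM ATP-only (min) wells; Tris pH 7.5, Mg2+, DTT.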
# [3] = qHTS Assay for Identifying Gametocytocidal Compounds (AID 743244); also: potency is read from the fitted curve at half-maximal effect;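 as to max response: actives lower the fluorescent signal which means gametocytes are killed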; conditions: P. falciparum 3D7 stage III-V gametocytes, alamarBlue, 72 h; max response: stronger effect = lower value
# Outline: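 Viability read-out was resazurin reduction (alamarBlue, 24 h) measured at Ex 525/Em 598 nm. Beforehand, late-stage (III-V) 3D7 P. falciparum gametocytes at 20,000 cells/well were incubated with compound 72 h at 37C under 5% CO2.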
# [4] = qHTS profiling for inhibitors of Plasmodium falciparum (3D7) proliferation (AID 743322; call rule not given here;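 also: infected erythrocytes exposed to compound for 72 h before lysis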); conditions: P. falciparum 3D7 proliferation; at 28.7 µM (top of the series) unless noted
# Outline: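 Parasite DNA was quantified by SYBR Green I fluorescence (ex 485, em 535 nm) after overnight lysis in saponin/Triton buffer at room temperature. Cultures at 0.3% parasitemia and 2.5% hematocrit were first exposed to compound for 72 h at 37 C; signals were normalised to artemisinin (0.29 uM) and vehicle wells.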
# [5] = target: Tumor necrosis factor (Homo sapiens) (UniProt P01375); assay: qHTS assay to identify small molecules that stimulate Tumor Necrosis Factor-alpha (TNF-alpha) secretion (AID 651757; active = well fitted curve in the direction sought with a large enough effect in the signal ratio; the % refers to the signal ratio); conditions: Human cells, HTRF 665/615 ratio; series mostly up to 92.2 µM
# Outline: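 THP-1 cells, 3000/well; compound 17 hrs, 37 C; add cryptate/XL665 anti-TNF-alpha antibody pair; 3 hr RT; TR-FRET (HTRF) read of secreted TNF-alpha. Quantitative HTS format.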
# [6] = qHTS assay for environmental chemicals that activate the Aryl hydrocarbon Receptor (AhR) signaling pathway (AID 651777); conditions: 1A2-DRE human hepatoma cells, luciferase, 24 h; stronger effect = higher value; also: nearly all actives have a fitted effect of over 15% in size
# Outline: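 Luminescence (One-Glo, 30 min, room temperature) reports AhR-driven luciferase in stably transfected human hepatoma cells bearing DRE and CYP1A2 promoter. Cells (1,200/well) were treated with compound for 24 hr at 37 C in qHTS format.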
# [7] = target: Peroxisome proliferator-activated receptor alpha (Homo sapiens) (UniProt Q07869); assay: qHTS assay for small molecule agonists of the peroxisome proliferator-activated receptor alpha (PPARalpha) signaling pathway (AID 651778); conditions: PathHunter PPARalpha complementation, chemiluminescence, 6 h; stronger effect = higher value
# Outline: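 Chemiluminescence from complemented enzyme reported PPARalpha activation in cells after 6 hr of compound treatment at 37 C. The detection reagent was incubated for 60 min at room temperature, and compounds were scored as agonists.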
# [8] = target: Nuclear receptor ROR-gamma (Homo sapiens) (UniProt P51449); assay: qHTS assay for small molecule antagonists of the retinoid-related orphan receptor gamma (ROR-gamma) signaling pathway (AID 651802); conditions: ROR-gamma antagonist cell reporter assay; series mostly up to 92.2 µM;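 also: CHO cells with doxycycline-induced ROR-gamma expression; luciferase reporter luminescence driven by ROR response element; nearly all actives have a fitted effect of over 60% in size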
# Outline: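 Luciferase read-out: ONE-Glo luminescence after 30 min at room temperature, following 16hr doxycycline induction at 37C, 5% CO2 of CHO cells with TET-inducible ROR and RORE-LUC reporter; decreased luminescence = reduced reporter activity.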
# [9] = qHTS assay for small molecule agonists of the antioxidant response element (ARE) signaling pathway measured by Nrf2-dependant transcriptional activity (AID 720636; active = well fitted curve in the direction sought with a large enough effect in the repeat runs; an effect the other way counts as inactive or inconclusive); conditions: ARE-luc HepG2, Nrf2 luciferase reporter, 16 h; series mostly up to 92.4 µM
# Outline: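 Nrf2-dependent transcription read as ONE-Glo luciferase signal from ARE-luc HepG2 reporter cells after 16 hr compound treatment at 37 C, 5% CO2, in assay medium with 1% dialyzed FBS.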
# [10] = qHTS assay for small molecule antagonists of the retinoid-related orphan receptor gamma (ROR-gamma) signaling pathway - cell viability counter screen (AID 720652; active = well fitted curve in the direction sought with a large enough effect in the repeat runs; an effect the other way counts as inactive or inconclusive;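 also: CHO reporter cells with doxycycline-induced ROR-gamma expression; compound exposure lasted 16 hr before ATP read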); conditions: RORgamma reporter cell line viability counter screen; series mostly up to 92.2 µM
# Outline: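 CHO RORE-LUC/TET-ROR line, 1,000 cells/well, 37 C 5% CO2 5 hr; cpd or DMSO + doxycycline induction, 16 hr. CellTiter-Glo, 30 min RT, luminescence = ATP content.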
# [11] = qHTS assay for small molecule agonists of the antioxidant response element (ARE) signaling pathway measured by Nrf2-dependant transcriptional activity - cell viability counter screen (AID 720653; active = well fitted curve in the direction sought with a large enough effect in the repeat runs; an effect the other way counts as inactive or inconclusive); conditions: ARE-bla HepG2 viability, CellTiter-Glo ATP luminescence, 16 h; stronger effect = lower value
# Outline: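 Cytotoxicity counter screen: intracellular ATP quantified by CellTiter-Glo luminescence in the same ARE-bla HepG2 plates, after 16 h compound exposure and a 2 h beta-lactamase substrate step.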
# [12] = qHTS assay for cell viability of HEK293 cells (AID 743288); conditions: ATP luminescence (CellTiter-Glo), 18 h, stronger effect = lower value; also: nearly all actives have a fitted effect of over 50% in size
# Outline: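 HEK293, 18 h, 37 C, ATP luminescence. Cells at 2,000/well were allowed at least 5 h to settle before dosing; CellTiter-Glo developed 30 min at RT.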
# [13] = qHTS assay for cell viability of the p53RE-bla HCT-116 cell line (AID 743292); conditions: p53RE-bla HCT-116 viability, ATP luminescence, 16 h; series mostly up to 95 µM; also: nearly all actives have a fitted effect of over 55% in size
# Outline: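 ATP-based luminescent viability (CellTiter-Glo, 30 min RT) after 16 h compound treatment at 37 C of p53RE-bla HCT-116 cells, seeded at 4,000 cells/well and rested 5 h before dosing.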
# Sequence of Tyrosine-protein kinase Yes (Homo sapiens) (P07947 whole entry, looked up): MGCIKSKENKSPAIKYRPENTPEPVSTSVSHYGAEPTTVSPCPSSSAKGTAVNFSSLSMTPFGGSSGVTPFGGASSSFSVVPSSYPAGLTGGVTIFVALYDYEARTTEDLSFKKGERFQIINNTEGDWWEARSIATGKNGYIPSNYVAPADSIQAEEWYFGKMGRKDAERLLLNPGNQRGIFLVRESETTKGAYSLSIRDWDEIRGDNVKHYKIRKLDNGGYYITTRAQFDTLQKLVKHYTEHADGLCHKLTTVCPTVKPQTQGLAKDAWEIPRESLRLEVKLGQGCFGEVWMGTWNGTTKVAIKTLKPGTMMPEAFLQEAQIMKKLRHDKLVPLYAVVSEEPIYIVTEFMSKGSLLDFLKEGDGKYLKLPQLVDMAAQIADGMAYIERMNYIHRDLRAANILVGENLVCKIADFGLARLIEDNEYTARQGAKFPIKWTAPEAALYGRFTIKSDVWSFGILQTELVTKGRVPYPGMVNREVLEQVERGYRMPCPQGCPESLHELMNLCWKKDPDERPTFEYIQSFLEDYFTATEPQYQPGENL
# Sequence of Peroxisome proliferator-activated receptor alpha (Homo sapiens) (Q07869 whole entry, looked up): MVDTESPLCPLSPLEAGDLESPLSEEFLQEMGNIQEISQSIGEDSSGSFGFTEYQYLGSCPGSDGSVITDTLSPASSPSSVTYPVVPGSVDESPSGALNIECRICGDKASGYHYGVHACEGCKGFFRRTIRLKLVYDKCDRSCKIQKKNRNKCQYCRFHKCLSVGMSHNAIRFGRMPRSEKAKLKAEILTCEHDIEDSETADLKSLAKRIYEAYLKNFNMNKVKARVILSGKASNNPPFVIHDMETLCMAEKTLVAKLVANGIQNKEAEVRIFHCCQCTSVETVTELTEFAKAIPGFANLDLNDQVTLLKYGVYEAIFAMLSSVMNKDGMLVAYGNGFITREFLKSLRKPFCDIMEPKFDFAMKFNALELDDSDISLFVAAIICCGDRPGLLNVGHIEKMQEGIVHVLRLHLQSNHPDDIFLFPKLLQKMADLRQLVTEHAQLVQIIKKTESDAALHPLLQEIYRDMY
# Sequence of Nuclear receptor ROR-gamma (Homo sapiens) (P51449 whole entry, looked up): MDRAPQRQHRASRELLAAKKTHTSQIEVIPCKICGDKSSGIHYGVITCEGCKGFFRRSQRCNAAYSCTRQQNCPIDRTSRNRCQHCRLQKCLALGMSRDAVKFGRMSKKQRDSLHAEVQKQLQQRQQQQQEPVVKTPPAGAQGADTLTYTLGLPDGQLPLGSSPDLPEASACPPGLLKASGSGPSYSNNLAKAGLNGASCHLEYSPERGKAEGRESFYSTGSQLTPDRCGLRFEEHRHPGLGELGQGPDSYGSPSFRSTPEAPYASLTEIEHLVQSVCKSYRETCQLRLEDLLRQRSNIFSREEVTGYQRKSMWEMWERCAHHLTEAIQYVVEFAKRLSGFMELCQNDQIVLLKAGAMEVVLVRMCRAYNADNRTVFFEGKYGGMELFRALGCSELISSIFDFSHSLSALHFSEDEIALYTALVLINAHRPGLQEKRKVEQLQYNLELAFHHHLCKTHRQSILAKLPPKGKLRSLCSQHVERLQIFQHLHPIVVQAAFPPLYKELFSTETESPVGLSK
# Sequence of Tumor necrosis factor (Homo sapiens) (P01375 whole entry, looked up): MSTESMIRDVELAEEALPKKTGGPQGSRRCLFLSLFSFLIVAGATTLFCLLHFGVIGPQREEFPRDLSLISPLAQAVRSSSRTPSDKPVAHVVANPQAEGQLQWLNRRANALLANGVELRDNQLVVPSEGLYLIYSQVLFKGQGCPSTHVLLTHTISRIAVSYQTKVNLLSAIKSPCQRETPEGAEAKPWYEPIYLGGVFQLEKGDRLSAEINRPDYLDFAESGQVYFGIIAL
compound,measurement,setting,value
O=C1C(CCC(O)c2ccc(F)cc2)C(c2ccc(O)cc2)N1c1ccc(F)cc1 (configuration not stated),Potency,[1],inactive
same,outcome,[2],inactive
same,max response,[3],8.66% (inactive)
CN(C)CCCNC(=O)c1ccc(-c2cc(O)c3ncccc3c2)cc1,Potency,[1],38.7 µM (active)
same,outcome,[2],inactive
same,Potency,[3],2.96 µM (active)
Cc1c(C(=O)Nc2ccc(N3C[C@@H](C)O[C@@H](C)C3)nc2)cccc1-c1ccc(OC(F)(F)F)cc1,Potency,[1],inactive
same,outcome,[2],inactive
same,max response,[3],0.51% (inactive)
COc1cc2c(cc1OC)CC(=O)N(CCCN(C)C[C@H]1Cc3cc(OC)c(OC)cc31)CC2,Potency,[1],inactive
same,outcome,[2],inactive
same,max response,[3],-6.61% (inactive)
same,remaining parasite growth % (stronger effect = lower value),[4],105%
CC(C)n1c(C=C[C@H](O)C[C@H](O)CC(=O)O)c(-c2ccc(F)cc2)c2ccccc21,Potency,[1],inactive
same,outcome,[2],inactive
same,max response,[3],-4.13% (inactive)
CCOC(=O)[C@@H](N)CCC(=O)N[C@@H](CSCc1ccccc1)C(=O)N[C@@H](C(=O)OCC)c1ccccc1,Potency,[1],inactive
same,outcome,[2],inactive
COc1cc2ncn(-c3cc(OCc4ccccc4S(C)(=O)=O)c(C#N)s3)c2cc1OC,Potency,[1],0.232 µM (active)
same,outcome,[2],inactive
COc1c(C)cnc(Cn2cnc3c(Cl)nc(N)nc32)c1C,Potency,[1],inactive
same,outcome,[2],inactive
same,Potency,[3],23.5 µM (active)
CC(C)(C)c1[nH]cnc1C=c1[nH]c(=O)c(=Cc2ccccc2)[nH]c1=O,Potency,[1],inactive
same,outcome,[2],inactive
same,max response,[3],-26.5% (inactive)
CCCCc1ccc(NS(=O)(=O)c2ccc(C)c(C(=O)N3CCN(c4cccc(C)c4C)CC3)c2)cc1,Potency,[1],inactive
same,outcome,[2],inactive
same,max response,[3],17% (inactive)
CCC=CC[C@H]1C(=O)CC[C@@H]1CC(=O)OC,Potency,[1],inactive
same,outcome,[2],inactive
same,max response,[3],12% (inactive)
COc1cccc(OC)c1-c1cc(C(=O)NC2(C(=O)O)C3CC4CC(C3)CC2C4)nn1-c1ccnc2cc(Cl)ccc12 (configuration not stated),Potency,[1],inactive
same,outcome,[2],inactive
same,max response,[3],42.4% (inactive)
CCCCn1c(=O)n(Cc2ccccc2F)c(=O)c2[nH]c(Cc3ccc(NC(C)=O)cc3)nc21,Potency,[1],inactive
same,outcome,[2],inactive
same,max response,[3],66.3% (inactive)
O=C(Nc1cccc(Cl)c1)Nc1ncc(CCNc2ncnc3ccsc23)s1,Potency,[1],inactive
same,outcome,[2],inactive
same,max response,[3],5.02% (inactive)
Cn1cc(-c2ccc3nnc(Sc4ccc5ncccc5c4)n3n2)cn1,Potency,[1],inactive
same,outcome,[2],inactive
same,max response,[3],-16.9% (inactive)
O=C1Nc2ccc(I)cc2C1=Cc1cc(Br)c(O)c(Br)c1,Potency,[1],5.82 µM (active)
same,outcome,[2],inactive
CC(C)Oc1cc(Nc2nc(N[C@@H](C)c3ccc(F)cn3)ncc2Cl)[nH]n1,Potency,[1],0.0061 µM (active)
same,outcome,[2],inactive
same,Potency,[3],2.35 µM (active)
same,remaining parasite growth % (stronger effect = lower value),[4],3.18%
Cc1nn(Cc2ccccc2Cl)c(C)c1CN(C)CC(O)COc1ccc(Cl)cc1 (configuration not stated),Potency,[1],inactive
same,outcome,[2],inactive
CNC(=O)c1cc(Oc2ccc(NC(=O)Nc3ccc(Cl)c(C(F)(F)F)c3)c(F)c2)ccn1,Potency,[1],4.87 µM (active)
same,outcome,[2],inactive
same,max response,[3],21.4% (inactive)
C[C@@H]1C[C@H]2[C@@H]3CCC4=CC(=O)C=C[C@]4(C)[C@@]3(F)[C@@H](O)C[C@]2(C)[C@@]1(O)C(=O)CO,outcome,[5],inactive
same,activation,[6],-0.0369% (inactive) and 0.315% (inactive)
same,max response,[7],-0.146% (inactive) and 1.68% (inactive)
same,outcome,[8],inactive
same,outcome,[9],inactive
same,outcome,[10],inactive
same,max response,[11],-1.58% (inactive) and -7.2% (inactive)
same,max response,[12],-1.33% (inactive) and -8.25% (inactive)
same,outcome,[13],inactive
O=C(O)c1ccc(O)c2ncc(N3CCOCC3)cc12,Potency,[1],inactive
same,outcome,[2],inactive
Nc1ccc(-c2ccc3ncc4ccc(=O)n(-c5cccc(C(F)(F)F)c5)c4c3c2)cn1,Potency,[1],27.4 µM (active)
same,outcome,[2],inactive
same,Potency,[3],0.027 µM (active)
Cc1ccc(NC(=O)c2ccc(CN3CCN(C)CC3)cc2)cc1Nc1nc(-c2cccnc2)cs1,Potency,[1],0.345 µM (active)
same,outcome,[2],inactive
COc1ccc(CCN(C)CCCOc2ccc(S(=O)(=O)c3[nH]c4ccccc4c3C(C)C)cc2)cc1OC,Potency,[1],inactive
same,outcome,[2],inactive
Cc1ccc(C(=O)N(CCCN)[C@@H](c2nc3cc(Cl)ccc3c(=O)n2Cc2ccccc2)C(C)C)cc1,Potency,[1],inactive
same,outcome,[2],inactive
same,Potency,[3],18.7 µM (active)
NC(=O)c1ccc(N(C(N)=O)c2c(F)cccc2F)nc1-c1ccc(F)cc1F,Potency,[1],inactive
same,outcome,[2],inactive
same,max response,[3],15.2% (inactive)
Cc1csc(-c2nnc(Nc3ccc(Oc4ncccc4-c4ccnc(N)n4)cc3)c3ccccc23)c1,Potency,[1],inactive
same,outcome,[2],inactive
same,max response,[3],10.6% (inactive)
same,remaining parasite growth % (stronger effect = lower value),[4],93.3%
CN1C(=O)C(Cc2c[nH]c3ccccc23)NC1=S (configuration not stated),Potency,[1],inactive
same,outcome,[2],inactive
same,max response,[3],15.9% (inactive)
same,remaining parasite growth % (stronger effect = lower value),[4],109%
